Reference: PubChem BioAssay (NCI)
Compounds without any hit were thinned out: in the full panel of roughly 83,000, 20% have a hit.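 Compound tested at a single concentration for 48 hours in 96-well plates; a percent growth value below 10 was scored as active.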 Calls of active or inactive are those of the source.

Experiments:
Assay in all cases: NCI-60 one-dose screen, 48 h (100 = growth as untreated, 0 = no growth, -100 = all killed)
SR leukemia = settings: 10 µM unless noted
RPMI-8226 leukemia = settings: 10 µM unless noted
OVCAR-8 ovarian = settings: 10 µM unless noted
OVCAR-5 ovarian = settings: 10 µM unless noted
OVCAR-4 ovarian = settings: 10 µM unless noted
SK-OV-3 ovarian = settings: 10 µM unless noted
IGROV1 ovarian = settings: 10 µM unless noted
OVCAR-3 ovarian = settings: 10 µM unless noted
HS 578T breast = settings: 10 µM
NCI/ADR-RES ovarian = settings: 10 µM unless noted
T-47D breast = settings: 10 µM unless noted
BT-549 breast = settings: 10 µM unless noted
MDA-MB-435 melanoma = settings: 10 µM unless noted
SW-620 colon = settings: 10 µM unless noted
MCF7 breast = settings: 10 µM unless noted
HCT-116 colon = settings: 10 µM unless noted
HCC-2998 colon = settings: 10 µM
KM12 colon = settings: 10 µM unless noted

Measured: growth

Cc1ccsc1C(NC(=O)c1ccccc1)c1cc(Cl)c2cccnc2c1O (stereo unspecified)
active: OVCAR-8 ovarian 8.81% | NCI/ADR-RES ovarian 7.05%
inactive: SR leukemia 13.2% | RPMI-8226 leukemia 13.8% | OVCAR-5 ovarian 46.9% | OVCAR-4 ovarian 32% | SK-OV-3 ovarian 16% | IGROV1 ovarian 13.1% | OVCAR-3 ovarian 18.8% | HS 578T breast 31.5% | T-47D breast 24.1% | BT-549 breast 35.4% | MDA-MB-435 melanoma 30.5% | SW-620 colon 18.8% | MCF7 breast 21.8% | HCT-116 colon 13.7% | HCC-2998 colon 45% | KM12 colon 22%

COc1ccc2nc3cc(Cl)ccc3c(Nc3ccc(N(C)C)cc3)c2c1
inactive: RPMI-8226 leukemia 27.2% | OVCAR-8 ovarian 90.5% | OVCAR-5 ovarian 110% | OVCAR-4 ovarian 88.7% | SK-OV-3 ovarian 85.7% | IGROV1 ovarian 97% | OVCAR-3 ovarian 95.9% | HS 578T breast 109% | NCI/ADR-RES ovarian 87.1% | T-47D breast 86.3% | BT-549 breast 72.1% | MDA-MB-435 melanoma 99.9% | SW-620 colon 95.1% | MCF7 breast 83.5% | HCT-116 colon 96.9% | HCC-2998 colon 91.9% | KM12 colon 83.1%
active: SR leukemia 1.55%

COc1cnc2c(c1)C(=O)c1c-2n(CCCN2CCC(N)CC2)c(=O)c2cc([N+](=O)[O-])ccc12
inactive: RPMI-8226 leukemia 39.6% | OVCAR-8 ovarian 42.4% | OVCAR-5 ovarian 119% | OVCAR-4 ovarian 60.4% | SK-OV-3 ovarian 30.4% | IGROV1 ovarian 56% | OVCAR-3 ovarian 79.7% | HS 578T breast 81.4% | NCI/ADR-RES ovarian 76% | T-47D breast 46.6% | BT-549 breast 76.7% | MDA-MB-435 melanoma 85.9% | SW-620 colon 37.2% | MCF7 breast 25.3% | HCT-116 colon 36.4% | HCC-2998 colon 69.3% | KM12 colon 44.6%
active: SR leukemia 2.78%

CCC1(/C=N/NC(N)=S)NC(=O)NC1=O (stereo unspecified)
inactive: SR leukemia 91.1% | RPMI-8226 leukemia 103% | OVCAR-8 ovarian 98.1% | OVCAR-5 ovarian 109% | OVCAR-4 ovarian 109% | SK-OV-3 ovarian 83.9% | IGROV1 ovarian 113% | OVCAR-3 ovarian 119% | HS 578T breast 104% | NCI/ADR-RES ovarian 111% | T-47D breast 104% | BT-549 breast 103% | MDA-MB-435 melanoma 105% | SW-620 colon 114% | MCF7 breast 97.7% | HCT-116 colon 101% | HCC-2998 colon 115% | KM12 colon 113%

Nc1ccc(S(=O)(=O)O)c2cc(S(=O)(=O)O)cc(O)c12
inactive: SR leukemia 105% | RPMI-8226 leukemia 102% | OVCAR-8 ovarian 105% | OVCAR-5 ovarian 102% | OVCAR-4 ovarian 109% | SK-OV-3 ovarian 101% | IGROV1 ovarian 107% | OVCAR-3 ovarian 113% | HS 578T breast 103% | NCI/ADR-RES ovarian 105% | T-47D breast 120% | BT-549 breast 99% | MDA-MB-435 melanoma 110% | SW-620 colon 107% | MCF7 breast 104% | HCT-116 colon 93.7% | HCC-2998 colon 117% | KM12 colon 102%

CCN(CC)Cc1cc(Nc2cc(C(F)(F)F)c(C#N)c3nc4ccccc4n23)ccc1O
active: RPMI-8226 leukemia 0.326% | OVCAR-8 ovarian 9.84% | SK-OV-3 ovarian -10.8% | NCI/ADR-RES ovarian 6.79% | T-47D breast -1.95% | BT-549 breast 8.37% | MCF7 breast 8.72% | HCT-116 colon 4.67%
inactive: SR leukemia 12.8% | OVCAR-5 ovarian 31% | OVCAR-4 ovarian 14.2% | IGROV1 ovarian 28.9% | OVCAR-3 ovarian 10.9% | HS 578T breast 22.8% | MDA-MB-435 melanoma 16.9% | SW-620 colon 14.7% | HCC-2998 colon 20.2% | KM12 colon 10.8%

CCOC(=O)C1=C(C)N=C2Sc3cc(OC(F)(F)F)ccc3N2[C@H]1c1ccccn1
inactive: SR leukemia 26.2% | RPMI-8226 leukemia 33.6% | OVCAR-8 ovarian 38% | OVCAR-5 ovarian 65% | OVCAR-4 ovarian 28.3% | SK-OV-3 ovarian 39.9% | IGROV1 ovarian 39.8% | OVCAR-3 ovarian 51.5% | HS 578T breast 63.5% | NCI/ADR-RES ovarian 38.2% | T-47D breast 25.1% | BT-549 breast 59.4% | MDA-MB-435 melanoma 51.1% | SW-620 colon 23.6% | MCF7 breast 41.3% | HCT-116 colon 24.2% | HCC-2998 colon 69.4% | KM12 colon 32.3%

COc1cc2cc(NCc3ccc(Cl)cc3)nc(C)c2cc1OC
inactive: SR leukemia 18.7% | RPMI-8226 leukemia 14.3% | OVCAR-8 ovarian 40.9% | OVCAR-5 ovarian 41.2% | OVCAR-4 ovarian 82.3% | SK-OV-3 ovarian 68% | IGROV1 ovarian 43% | OVCAR-3 ovarian 49.4% | HS 578T breast 70.5% | NCI/ADR-RES ovarian 33.6% | T-47D breast 47.1% | BT-549 breast 30.8% | MDA-MB-435 melanoma 10.9% | SW-620 colon 19.3% | MCF7 breast 51.8% | HCC-2998 colon 27.2% | KM12 colon 37.2%
active: HCT-116 colon 8.8%

COc1ccc(C2CC(=O)c3c(O)c(OC)c(OC)c(OC)c3O2)c(O)c1 (stereo unspecified)
active: OVCAR-3 ovarian 0.132% | NCI/ADR-RES ovarian 4.44% | MDA-MB-435 melanoma -33.7%
inactive: SR leukemia 23% | RPMI-8226 leukemia 32.7% | OVCAR-8 ovarian 36.5% | OVCAR-5 ovarian 54.2% | OVCAR-4 ovarian 48.9% | SK-OV-3 ovarian 42.9% | IGROV1 ovarian 46.3% | HS 578T breast 36.5% | T-47D breast 57.8% | BT-549 breast 60.6% | SW-620 colon 26.2% | MCF7 breast 32.5% | HCT-116 colon 10.2% | HCC-2998 colon 15.9% | KM12 colon 19.9%

CNC(=O)c1cc(Oc2ccc3nc(NC(=O)Nc4ccc(Cl)c(C(F)(F)F)c4)sc3c2)ccn1
active: OVCAR-8 ovarian -11.1% | OVCAR-4 ovarian -34% | OVCAR-3 ovarian -61.1% | HS 578T breast -16.1% | T-47D breast -2.44% | HCT-116 colon -22%
inactive: SR leukemia 22.6% | RPMI-8226 leukemia 61.4% | OVCAR-5 ovarian 30.8% | SK-OV-3 ovarian 12.7% | IGROV1 ovarian 56.8% | NCI/ADR-RES ovarian 11.4% | BT-549 breast 17.4% | MDA-MB-435 melanoma 12.9% | SW-620 colon 21.5% | MCF7 breast 20.8% | HCC-2998 colon 46.6% | KM12 colon 29.8%

COc1cc2c(c(OC)c1)C1c3ccccc3NC(=O)N1CC2 (stereo unspecified)
active: OVCAR-3 ovarian -6.26% | NCI/ADR-RES ovarian 1.85% | MDA-MB-435 melanoma -48.8%
inactive: SR leukemia 13.2% | RPMI-8226 leukemia 16.4% | OVCAR-8 ovarian 44.3% | OVCAR-5 ovarian 48.6% | OVCAR-4 ovarian 50.4% | SK-OV-3 ovarian 52.8% | IGROV1 ovarian 60.2% | HS 578T breast 16.4% | T-47D breast 44% | BT-549 breast 50.3% | SW-620 colon 20.5% | MCF7 breast 18.1% | HCT-116 colon 30.6% | HCC-2998 colon 53.4% | KM12 colon 26.2%

Cc1cc2c3c(cccc3c1)C(=O)c1ccccc1-2
inactive: SR leukemia 96.6% | RPMI-8226 leukemia 109% | OVCAR-8 ovarian 107% | OVCAR-5 ovarian 100% | OVCAR-4 ovarian 94.8% | SK-OV-3 ovarian 107% | IGROV1 ovarian 90.5% | OVCAR-3 ovarian 90.2% | HS 578T breast 99.6% | NCI/ADR-RES ovarian 77.9% | T-47D breast 92.1% | BT-549 breast 95.3% | MDA-MB-435 melanoma 103% | SW-620 colon 94.7% | MCF7 breast 82% | HCT-116 colon 96.1% | HCC-2998 colon 98.2% | KM12 colon 93.3%

CCc1nc2cc(/C=C/C(=O)NO)ccc2c(=O)n1CCc1ccc(F)cc1
active: RPMI-8226 leukemia 6.42% | OVCAR-8 ovarian 5.85% | SK-OV-3 ovarian -16.3% | OVCAR-3 ovarian -13.5% | NCI/ADR-RES ovarian 4.25% | T-47D breast -0.122% | SW-620 colon 6.35% | HCT-116 colon 3.23%
inactive: SR leukemia 10.7% | OVCAR-5 ovarian 25.7% | OVCAR-4 ovarian 25.4% | IGROV1 ovarian 28% | HS 578T breast 52.6% | BT-549 breast 23.8% | MDA-MB-435 melanoma 17.3% | MCF7 breast 10.2% | HCC-2998 colon 32.4% | KM12 colon 12%

COc1ccc2c(CCc3ccc(Cl)cc3)c3[n+](cc2c1OC)CCc1cc2c(cc1-3)OCO2
active: MDA-MB-435 melanoma 1.77%
inactive: SR leukemia 33.8% | RPMI-8226 leukemia 20.7% | OVCAR-8 ovarian 51% | OVCAR-5 ovarian 86.2% | OVCAR-4 ovarian 24.4% | SK-OV-3 ovarian 75.2% | IGROV1 ovarian 40.8% | OVCAR-3 ovarian 44.2% | HS 578T breast 79.6% | NCI/ADR-RES ovarian 101% | T-47D breast 24.9% | BT-549 breast 18.5% | SW-620 colon 73.2% | MCF7 breast 60.4% | HCT-116 colon 36.5% | HCC-2998 colon 36.2% | KM12 colon 34.4%

Cc1cc(N(CCNc2ccnc3cc(Cl)ccc23)Cc2cccs2)nc(Cl)n1
active: SR leukemia -22.9% | RPMI-8226 leukemia -23.2% | OVCAR-4 ovarian -51.3% | SK-OV-3 ovarian -48.8% | IGROV1 ovarian -1.29% | OVCAR-3 ovarian -77.4% | HS 578T breast -5.93% | NCI/ADR-RES ovarian -2.82% | T-47D breast -34.3% | BT-549 breast -55.4% | MDA-MB-435 melanoma -1.48% | SW-620 colon 2.77% | MCF7 breast 5.64% | HCT-116 colon -85% | HCC-2998 colon -14.3%
inactive: OVCAR-8 ovarian 11.5% | OVCAR-5 ovarian 12.8% | KM12 colon 34%

Cc1cc(N2CCCC2)nc(N(CCCNc2ccnc3cc(Cl)ccc23)Cc2ccc3c(c2)OCO3)n1
inactive: OVCAR-4 ovarian 13.5% | SK-OV-3 ovarian 53.5% | KM12 colon 19.1%
active: SR leukemia -36% | RPMI-8226 leukemia -31.2% | OVCAR-8 ovarian -2.12% | OVCAR-5 ovarian -3.2% | IGROV1 ovarian -7.14% | OVCAR-3 ovarian -32.8% | HS 578T breast -32.2% | NCI/ADR-RES ovarian 1.74% | T-47D breast -18.4% | BT-549 breast -14.1% | MDA-MB-435 melanoma -71.9% | SW-620 colon -27% | MCF7 breast -12.8% | HCT-116 colon -22.9% | HCC-2998 colon -52.4%

C=CC[n+]1c(/C=C/C=C2\N(C)c3ccccc3C2(C)C)sc2ccc(OC)cc21
inactive: SR leukemia 11.7% | OVCAR-8 ovarian 12.2% | OVCAR-5 ovarian 22.4% | OVCAR-4 ovarian 25.1% | IGROV1 ovarian 40.9% | OVCAR-3 ovarian 13.3% | HS 578T breast 53.6% | NCI/ADR-RES ovarian 71.7% | T-47D breast 12.1% | BT-549 breast 14.6% | MDA-MB-435 melanoma 12.8% | SW-620 colon 19.9% | HCT-116 colon 11.6% | HCC-2998 colon 30.2% | KM12 colon 13.4%
active: RPMI-8226 leukemia 1.33% | SK-OV-3 ovarian -13.8% | MCF7 breast 6.97%
